# Data as given in PubChem BioAssay (NCI).
# Compounds without any hit were thinned out: in the full panel of roughly 83,000, 20% have a hit.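 Interpretation: 100, growth as untreated; towards 0, rising growth inhibition; 0, no net growth; 0 to -100, cell death. Compounds scoring below 10 were considered active.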 Values without a mark were called inactive. Active and inactive are the calls of the source.
# Columns and labels:
# Assay in all cases: NCI-60 one-dose screen, 48 h (100 = growth as untreated, 0 = no growth, -100 = all killed)
# Details in all cases: 10 µM unless noted
# [1] = tested on: NCI-H23 lung
# [2] = tested on: NCI-H226 lung
# [3] = tested on: NCI-H322M lung
# [4] = tested on: HOP-62 NSCLC
# [5] = tested on: NCI-H460 lung
# [6] = tested on: HOP-92 NSCLC
# [7] = tested on: NCI-H522 lung
# [8] = tested on: A549/ATCC NSCLC
# [9] = tested on: 786-0 renal
# [10] = tested on: COLO 205 colon
SMILES,growth [1],growth [2],growth [3],growth [4],growth [5],growth [6],growth [7],growth [8],growth [9],growth [10]
CCOC(=O)CC1CSC(N/N=C/c2ccc(-n3cccn3)cc2)=N1 (stereo not given),101%,95%,104%,105%,107%,99.3%,99.1%,93.1%,108%,126%
CCc1ccc(CNc2ccc(N3CCOCC3)c(C(=O)O)c2)cc1,95.2%,109%,102%,90.2%,130%,105%,83.3%,99%,98.9%,101%
CC1(C)c2[nH]c3ccccc3c2C[C@]2(C)[C@H]3C(=O)C=C4[C@@H]5C[C@@](C)(C(N)=O)CC[C@]5(C)CC[C@@]4(C)[C@]3(C)CC[C@@H]12,72.5%,73.2%,66.4%,85.3%,69.4%,55.4%,68.7%,65.8%,75%,46.7%
COc1c(Cl)c2c(c(OC)c1OC)-c1ccc(SC)c(=O)cc1[C@@H](NC(=O)OCC(F)(F)F)CC2,34.1%,16.4%,33.6%,34.3%,2.44% (active),23.4%,17.9%,22.2%,11%,-0.15% (active)
Cc1cc2cc3ccc(N(C)C)cc3nc2cc1N,-25.6% (active),-28.4% (active),-5.9% (active),-39.1% (active),-70.9% (active),-4.62% (active),-49.9% (active),-18.7% (active),8.26% (active),-67.7% (active)
CCCOc1ccc(/C=N/Nc2cc(C)nc3ccc(Br)cc23)cc1,86.9%,93.3%,94.5%,92.7%,70.5%,67.9%,101%,94.6%,100%,44.8%
O=S(=O)(NCCNc1nccc(-c2c(-c3cccc(O)c3)nc3occn23)n1)c1ccc(Cl)cc1,103%,109%,112%,120%,102%,115%,98.6%,101%,109%,32.7%
COc1ccc(-c2nc([C@@H](C)Sc3nc(N)cc(N)n3)c(C)s2)cc1OCCN1CCOCC1,103%,95.7%,109%,94.5%,110%,95.3%,87%,96.2%,104%,116%
COC(=O)C(OC(C)=O)C(OC(C)=O)c1ccc(OC)c(OC)c1 (stereo not given),96.8%,98.4%,93.4%,98.2%,104%,110%,85.9%,80.1%,101%,123%
CC1(C)NCCC[C@]2(C)[C@H]3CC[C@@H]4[C@H]5[C@H](C(=O)/C=C/c6ccco6)CC[C@]5(CO)CC[C@@]4(C)[C@]3(C)CC[C@@H]12,89.1%,94.8%,92.6%,91.8%,56.2%,70.1%,88.3%,87.2%,74.4%,-2.99% (active)
CNC(=O)c1cccc(Cn2nc(C)c(NC(=O)c3ccc(COc4ccc(C(F)(F)F)cc4C)cc3)c2C)n1,43.5%,44.4%,88.9%,46%,50.8%,74.4%,40%,39.1%,61.9%,37.3%
C#CCNC(=O)[C@H](Cc1ccccc1)NC(=O)[C@]12CC[C@@H](C(=C)C)[C@@H]1[C@H]1CC[C@@H]3[C@@]4(C)CCC(=O)C(C)(C)[C@@H]4CC[C@@]3(C)[C@]1(C)CC2,70.6%,68.7%,69.9%,77.1%,66.7%,66%,52.6%,53.9%,76%,78.7%
CCc1ccc(-c2cn3ccnc3c(-c3ccc4ncn(Cc5ccccc5)c4c3)n2)cc1,77%,98.5%,99.1%,82.1%,58%,63.9%,54.1%,54.6%,61.9%,65.8%
